This passage reports parasite growth results from the supplement of paper PMC4894684.

Where a name gives a salt, the structure may show the parent alone. ± gives the standard deviation of the averaged measurements.

The subject of the assay is Toxoplasma gondii RH (in HFF). As to the kind of experiment: parasite growth relative to the screen mean (all compounds = 100%); higher = less inhibition of parasite growth. The note with it: 5 µM; 72 h; oxygen 21 %. In short, it runs like this: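 Library compounds (10 mM DMSO stocks) were pin-transferred to 5 µM final onto confluent human foreskin fibroblasts in 96-well plates, then infected within 2 h with RH β-Gal–GFP Toxoplasma (MOI 1:5) and grown 72 h at 21% O2. Parasite number came from a CPRG β-Gal assay against in-plate standard curves. Growth is expressed relative to the screen mean (all compounds = 100%), averaged over two screens. Uninfected host-cell viability was checked by CellTiter-Blue.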
On to `OC1CCCCC1N1CCC(c2ccccc2)CC1` (racemic) [(±)-Vesamicol hydrochloride], for which the parasite growth came to 100 ± 8.3%.
To `Oc1cc2c(cc1O)[C@H]1c3ccccc3CN[C@@H]1CC2` (racemic) [Dihydrexidine hydrochloride] belongs 153 ± 4.6%; to `CCCN1CCO[C@@H]2c3cc(O)ccc3OC[C@H]21`, 96 ± 2.6%; to `COc1ccc(-n2nc(C(F)(F)F)cc2-c2ccc(Cl)cc2)cc1`, 117 ± 22%.
As for `O=C1Nc2cc(Cl)c(Cl)cc2N2CCNCC12` (stereo unspecified), the figure is 176 ± 7.8%; as for `CCCOc1ccc2[nH]cc(C3=CCNCC3)c2n1`, 140 ± 5.8%; as for `C[N+]1(C)CCc2cc3c(cc2[C@H]1[C@@H]1OC(=O)c2c1ccc1c2OCO1)OCO3` [(-)-Bicuculline methiodide], 108 ± 8.7%.
As for `CC(C)(Cc1c[nH]c2ccc(Cl)cc12)NCCOc1ccccc1OCC1CC1`, the figure is under 0%; as for `CCOC(=O)c1ncn2c1CN(C)C(=O)c1cc(N=[N+]=[N-])ccc1-2`, 60 ± 14%.
For `C[C@@]12N[C@@H](Cc3ccccc31)c1ccccc12` [(-)-MK 801 maleate], the parasite growth came to 111 ± 10%.
`C=CCN1CC[C@]23c4c5ccc(O)c4O[C@H]2C(=O)CC[C@@]3(O)[C@H]1C5` [Naloxone hydrochloride] registered a parasite growth of 143 ± 14%.
